Data published in PubChem BioAssay.
Active and inactive are the calls of the source.

Key:
[1] = system: Plasmodium falciparum Sir2 (PF13_0152, Sir2A); assay: Plasmodium falciparum Sir2A binding compounds – biochemical, small-molecule microarray, 635 nm fluorescence, primary screen (AID 1098); conditions: fluorescence 635 nm, higher = more signal;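 also: score merges spot fluorescence intensity with its signal-to-noise ratio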
[2] = probe aDKK1 binding to arrayed compounds – biochemical, biotinylated probe, 635/667 nm fluorescence, primary screen (AID 1099); conditions: small-molecule microarray, higher = more signal;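 also: score merges 667nm spot fluorescence with signal to noise across triplicate slides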
[3] = probe aCHRDL2 binding to arrayed compounds – biochemical, biotinylated probe, 635/667 nm fluorescence, primary screen (AID 1100); conditions: small-molecule microarray, higher = more signal
[4] = change in splice reporter luminescence, either direction, cell-based, HEK293, spliceosome inhibition project, primary screen (AID 1101); conditions: HEK293 splicing luciferase reporter, 24 h, higher = more signal, called active from +8 up or from −8 down;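 also: HEK293 cells carrying a splicing-competent luciferase reporter gene; test concentration not given here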
[5] = biological target: Fibroblast growth factor 10 (Homo sapiens) (UniProt O15520); assay: compounds binding fibroblast growth factor 10 – biochemical, small-molecule microarray, 635 nm fluorescence, primary screen (AID 1102); conditions: FGF10 binding, fluorescence 635 nm, higher = more signal
Chain of Fibroblast growth factor 10 (Homo sapiens) (O15520 whole entry, looked up): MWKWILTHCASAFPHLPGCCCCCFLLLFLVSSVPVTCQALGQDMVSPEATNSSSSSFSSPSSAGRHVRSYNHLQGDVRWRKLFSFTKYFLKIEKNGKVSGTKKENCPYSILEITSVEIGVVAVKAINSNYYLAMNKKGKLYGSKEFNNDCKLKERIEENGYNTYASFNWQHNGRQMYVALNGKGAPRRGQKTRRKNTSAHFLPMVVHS

[6] = system: glycogen synthase kinase-3 (GSK3A per assay name; protocol says GSK3B); assay: compounds binding glycogen synthase kinase-3 – biochemical, small-molecule microarray, 635 nm fluorescence, GSK3A, primary screen (AID 1103); conditions: fluorescence 635 nm, higher = more signal; also: the record names both GSK3A and GSK3B
[7] = biological target: Epidermal growth factor receptor (Homo sapiens) (UniProt P00533); assay: compounds binding epidermal growth factor receptor – biochemical, small-molecule microarray, 635 nm fluorescence, primary screen (AID 1104); conditions: EGFR binding, higher = more signal;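 also: score merges 667 nm emission intensity with spot signal to noise over triplicate slides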
Chain of Epidermal growth factor receptor (Homo sapiens) (P00533 whole entry, looked up): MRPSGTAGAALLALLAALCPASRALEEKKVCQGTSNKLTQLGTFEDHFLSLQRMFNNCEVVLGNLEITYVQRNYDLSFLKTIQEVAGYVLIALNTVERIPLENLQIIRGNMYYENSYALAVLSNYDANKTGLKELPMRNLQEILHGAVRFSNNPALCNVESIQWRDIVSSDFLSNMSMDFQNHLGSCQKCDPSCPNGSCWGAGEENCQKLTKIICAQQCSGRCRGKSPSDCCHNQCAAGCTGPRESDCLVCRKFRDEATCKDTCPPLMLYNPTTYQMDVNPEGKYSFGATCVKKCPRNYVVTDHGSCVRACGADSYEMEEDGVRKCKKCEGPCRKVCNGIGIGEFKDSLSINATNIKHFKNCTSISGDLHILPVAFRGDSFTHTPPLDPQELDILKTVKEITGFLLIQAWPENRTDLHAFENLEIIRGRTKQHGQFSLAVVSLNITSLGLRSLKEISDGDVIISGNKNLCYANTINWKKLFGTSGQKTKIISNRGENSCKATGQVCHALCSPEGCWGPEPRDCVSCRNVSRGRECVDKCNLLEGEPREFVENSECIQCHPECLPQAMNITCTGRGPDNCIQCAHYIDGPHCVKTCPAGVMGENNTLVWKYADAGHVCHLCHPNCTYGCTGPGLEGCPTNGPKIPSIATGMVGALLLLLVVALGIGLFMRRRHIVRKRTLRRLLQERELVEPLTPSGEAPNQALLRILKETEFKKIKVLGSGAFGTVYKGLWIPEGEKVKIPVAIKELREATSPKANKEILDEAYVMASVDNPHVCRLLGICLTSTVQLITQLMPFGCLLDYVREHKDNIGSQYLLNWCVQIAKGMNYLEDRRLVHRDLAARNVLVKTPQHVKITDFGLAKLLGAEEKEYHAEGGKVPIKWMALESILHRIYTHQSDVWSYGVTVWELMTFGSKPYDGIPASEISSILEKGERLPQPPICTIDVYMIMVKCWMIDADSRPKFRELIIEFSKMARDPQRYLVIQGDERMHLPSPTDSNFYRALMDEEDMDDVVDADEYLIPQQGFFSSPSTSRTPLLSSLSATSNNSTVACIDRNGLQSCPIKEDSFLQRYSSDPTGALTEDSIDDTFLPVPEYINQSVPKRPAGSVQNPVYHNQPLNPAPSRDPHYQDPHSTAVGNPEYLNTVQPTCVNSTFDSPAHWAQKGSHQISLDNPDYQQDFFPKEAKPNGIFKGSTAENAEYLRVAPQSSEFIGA

[8] = biological target: Follistatin-related protein 3 (Homo sapiens) (UniProt O95633); assay: compounds binding follistatin-related protein 3 – biochemical, small-molecule microarray, 635 nm fluorescence, primary screen (AID 1105); conditions: FSTL3 binding, higher = more signal;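 also: score merges emission near 667 nm and signal to noise per printed spot across three slides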
Chain of Follistatin-related protein 3 (Homo sapiens) (O95633 whole entry, looked up): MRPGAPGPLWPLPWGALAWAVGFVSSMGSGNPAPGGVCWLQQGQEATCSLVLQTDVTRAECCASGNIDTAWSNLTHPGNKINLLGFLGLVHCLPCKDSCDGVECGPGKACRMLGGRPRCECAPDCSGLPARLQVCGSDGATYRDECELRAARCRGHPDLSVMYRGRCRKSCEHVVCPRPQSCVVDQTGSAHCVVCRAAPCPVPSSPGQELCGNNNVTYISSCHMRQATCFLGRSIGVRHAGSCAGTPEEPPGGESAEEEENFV

[9] = biological target: Dickkopf-related protein 1 (Homo sapiens) (UniProt O94907); assay: small molecules binding DKK1 protein – biochemical, small-molecule microarray, 635 nm fluorescence scan, primary screen (AID 1106); conditions: higher = more signal;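 also: score merges emission near 667 nm with signal to noise over three replicate slides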
Chain of Dickkopf-related protein 1 (Homo sapiens) (O94907 whole entry, looked up): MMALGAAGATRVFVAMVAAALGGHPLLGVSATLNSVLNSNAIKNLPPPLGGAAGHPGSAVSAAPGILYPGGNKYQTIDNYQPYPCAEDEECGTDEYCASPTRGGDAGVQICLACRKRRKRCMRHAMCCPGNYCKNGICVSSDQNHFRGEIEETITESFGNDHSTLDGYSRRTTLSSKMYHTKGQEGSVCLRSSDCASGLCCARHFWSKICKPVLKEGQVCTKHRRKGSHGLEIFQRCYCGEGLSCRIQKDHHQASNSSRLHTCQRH

[10] = system: Inhibin beta A chain (activin A); assay: small molecules binding activin A – biochemical, small-molecule microarray, 635 nm fluorescence scan, primary screen (AID 1107); conditions: INHBA, higher = more signal;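 also: mouse activin A protein probed at 4.33 µg/mL on printed slides; score merges bound-protein fluorescence near 667 nm with spot signal-to-noise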
[11] = system: Human papillomavirus type 1a protein E7 (residues 44-93); assay: small molecules binding HPV E7 44-93 – biochemical, small-molecule microarray, residues 44-93, 635 nm fluorescence, primary screen (AID 1108); conditions: fluorescence 635 nm, higher = more signal;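 also: E7 fragment applied at 1 µg/mL in TBST for 1 h at 4 C; score combines spot fluorescence with its signal to noise ratio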
[12] = hepatitis C replication reporter changes, two-sided – Huh7 cells, luciferase reporter, HCV replication inhibitor project, primary screen (AID 1109); conditions: Huh7 HCV replicon luciferase reporter, 48 h; higher = more signal;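 also: huh7 hepatoma cells harbouring a luciferase neomycin HCV replicon reporter; luciferase luminescence as measure of HCV replicon replication; test concentration not given here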
[13] = biological target: Left-right determination factor 2 (Homo sapiens) (UniProt O00292); assay: small molecules binding LEFTY2 protein – biochemical, small-molecule microarray, 635 nm fluorescence scan, primary screen (AID 1110); conditions: higher = more signal
Chain of Left-right determination factor 2 (Homo sapiens) (O00292 whole entry, looked up): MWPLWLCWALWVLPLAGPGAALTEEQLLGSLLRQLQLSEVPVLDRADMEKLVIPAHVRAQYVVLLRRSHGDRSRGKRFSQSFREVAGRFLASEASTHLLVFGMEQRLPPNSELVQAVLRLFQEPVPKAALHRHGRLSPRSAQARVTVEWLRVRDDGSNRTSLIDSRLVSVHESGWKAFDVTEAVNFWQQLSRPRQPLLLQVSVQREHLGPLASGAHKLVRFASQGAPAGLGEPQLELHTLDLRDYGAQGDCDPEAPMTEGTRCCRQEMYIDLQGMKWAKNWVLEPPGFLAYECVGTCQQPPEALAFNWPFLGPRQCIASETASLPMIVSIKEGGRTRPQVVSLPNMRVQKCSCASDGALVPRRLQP

[14] = biological target: Calmodulin-1 (Homo sapiens) (UniProt P0DP23); assay: small molecules binding calmodulin-1 with EGTA – biochemical, small-molecule microarray, Cy5-labelled CALM1, profiling panel (AID 1111); conditions: Cy5-CALM1 binding fluorescence, higher = more signal;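 also: labelled calmodulin applied in Tris saline Tween buffer holding calcium plus EGTA and DTT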
[15] = biological target: Calmodulin-1 (Homo sapiens) (UniProt P0DP23); assay: small molecules binding Ca-loaded calmodulin-1 – biochemical, small-molecule microarray, Cy5-labelled CALM1, plus calcium, artefact control for SMM control-protein annotation, profiling panel (AID 1112); conditions: Cy5-CALM1 binding fluorescence, higher = more signal;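 also: score merges spot fluorescence with signal to noise from triplicate slides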
[16] = probe aWnt5a binding to arrayed compounds – biochemical, biotinylated probe, 635/667 nm fluorescence, primary screen (AID 1113); conditions: small-molecule microarray, higher = more signal;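 also: score merges 667 nm fluorescence intensity with signal-to-noise per printed feature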
[17] = probe aShh binding to arrayed compounds – biochemical, biotinylated probe, 635/667 nm fluorescence, primary screen (AID 1114); conditions: small-molecule microarray, higher = more signal;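 also: probe is biotin-labelled aShh protein from a stem cell growth factor screen; measures binding of labelled protein to compounds printed on the slide; score merges feature fluorescence at 667 nm with signal-to-noise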
[18] = probe aNog binding to arrayed compounds – biochemical, biotinylated probe, 635/667 nm fluorescence, primary screen (AID 1115); conditions: small-molecule microarray, higher = more signal;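 also: probe is biotinylated aNog protein used at 0.15 µg/mL for 1 h at 4 C; z-score combines 667 nm fluorescence of each spot with its signal to noise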
[19] = biological target: Torsin-1A-interacting protein 1 (Homo sapiens) (UniProt Q5JTV8); assay: compound microarray binding of lysate hLAP1 – cell lysate, small-molecule microarray, COS7 lysate, 635/667 nm fluorescence, primary screen (AID 1116); conditions: 635 nm fluorescence, higher = more signal
Chain of Torsin-1A-interacting protein 1 (Homo sapiens) (Q5JTV8 whole entry, looked up): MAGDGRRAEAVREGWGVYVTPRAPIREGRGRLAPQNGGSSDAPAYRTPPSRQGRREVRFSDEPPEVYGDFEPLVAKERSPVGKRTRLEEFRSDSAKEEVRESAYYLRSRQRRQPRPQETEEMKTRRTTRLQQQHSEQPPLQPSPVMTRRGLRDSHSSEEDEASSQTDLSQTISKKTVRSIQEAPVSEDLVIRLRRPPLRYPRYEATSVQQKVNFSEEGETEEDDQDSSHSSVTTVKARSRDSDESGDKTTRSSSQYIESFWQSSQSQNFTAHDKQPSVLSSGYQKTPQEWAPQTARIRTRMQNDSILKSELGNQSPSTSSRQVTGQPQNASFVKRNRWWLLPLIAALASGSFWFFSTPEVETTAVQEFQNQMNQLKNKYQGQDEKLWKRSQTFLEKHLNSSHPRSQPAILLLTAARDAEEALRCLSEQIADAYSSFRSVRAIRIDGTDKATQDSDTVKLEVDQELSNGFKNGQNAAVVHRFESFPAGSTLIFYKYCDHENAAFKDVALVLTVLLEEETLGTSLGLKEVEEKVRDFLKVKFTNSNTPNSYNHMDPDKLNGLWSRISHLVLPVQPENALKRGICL

[20] = biological target: Alpha-bungarotoxin (Bungarus multicinctus) (UniProt P60615); assay: compounds binding labelled alpha-BTX control protein – biochemical, small-molecule microarray, Alexa647 label, 635/667 nm fluorescence, artefact control for SMM control protein annotation, profiling panel (AID 1117); conditions: alpha-BTX-A647 binding fluorescence, higher = more signal
Chain of Alpha-bungarotoxin (Bungarus multicinctus) (P60615 whole entry, looked up): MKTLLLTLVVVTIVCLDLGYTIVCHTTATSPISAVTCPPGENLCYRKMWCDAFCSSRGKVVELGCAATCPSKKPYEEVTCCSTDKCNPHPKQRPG

SMILES | composite z-score [1] | composite z-score [2] | composite z-score [3] | z-score [4] | composite z-score [5] | composite z-score [6] | composite z-score [7] | composite z-score [8] | composite z-score [9] | composite z-score [10] | composite z-score [11] | z-score [12] | composite z-score [13] | composite z-score [14] | composite z-score [15] | composite z-score [16] | composite z-score [17] | composite z-score [18] | composite z-score [19] | composite z-score [20]
Cc1ccc(S[C@]2(C(=O)NCCCN(C)C)CC(=O)N(Cc3cc(C(F)(F)F)cc(C(F)(F)F)c3)[C@@H]2c2ccc(CO)cc2)cc1 | -1 | -0.214 | 0.495 | 0.269 (inactive) | -1.11 | -0.655 | -0.675 | 0.259 | -1.62 | 0.798 | -0.224 | 0.478 | -0.286 | 0.136 | 0.499 | -0.152 | -0.0769 | -0.29 | 0.523 | 0.182
C=CCNC(=O)[C@@H]1[C@H]2C(=O)O[C@H](c3ccccc3)[C@H](c3ccccc3)N2[C@H](c2ccc(O)cc2)[C@@]12C(=O)N(C(=O)OCCOC)c1ccc(C#CCNC(N)=O)cc12 | 0.88 | 0.148 | 0.658 | -0.273 (inactive) | 0.969 | 1.06 | 0.119 | 1.08 | 0.417 | 1.02 | 1.32 | -0.578 | 0.31 | 1.83 | 0.294 | 0.0017 | 1.68 | 0.681 | 1.45 | 0.83
CN1C=C(C(=O)OCCS(C)(=O)=O)C(C(=O)OCCS(C)(=O)=O)=CC(c2ccc(CO)cc2)=CC1C1CC1 (stereo not given) | 0.666 | -0.0901 | 0.166 | 0.456 (inactive) | 0.16 | -0.0888 | 0.353 | -0.0857 | 0.0847 | 0.99 | -0.0095 | -0.595 | 0.328 | 0.405 | -0.306 | -0.105 | -0.0681 | 0.366 | 1.83 | 0.274
C=CCNC(=O)[C@@H]1[C@H]2C(=O)O[C@H](c3ccccc3)[C@H](c3ccccc3)N2[C@H](c2ccc(O)cc2)[C@@]12C(=O)Nc1ccc(C#CCNC(N)=O)cc12 | 0.213 | -0.3 | 0.778 | 0.788 (inactive) | 0.0464 | -0.489 | -0.219 | -0.164 | -0.732 | -0.0122 | 1.28 | -0.365 | -1.09 | -0.0555 | -0.28 | -0.124 | 0.157 | -0.125 | 1.4 | -0.234
CCCC[C@@H]1C[C@H]1[C@@H](NC(=O)c1ccco1)c1ccc(-c2ccccc2)cc1 | -0.338 | 0.189 | 0.272 | -1.61 (inactive) | 0.222 | 0.118 | -0.0501 | -0.0483 | -0.426 | 0.39 | 0.114 | -0.971 | 0.0023 | -0.179 | 0.0765 | 0.0916 | 0.104 | 0.376 | 0.425 | 0.0932
NC(=O)NCC#Cc1ccc2c(c1)[C@]1(C(=O)N2)[C@H](C(=O)Nc2nc3ccccc3s2)[C@H]2C(=O)O[C@H](c3ccccc3)[C@H](c3ccccc3)N2[C@@H]1c1ccccc1OCCO | 1.23 | 1.83 | -0.202 | -0.137 (inactive) | 1.27 | 0.261 | 0.997 | 1.02 | 1.44 | 1.08 | 1.4 | -1.33 | 0.235 | 1.23 | 0.579 | 0.312 | -0.0773 | 2.12 | -0.638 | 2.74
CCC(CC)C(O)C1C=CC2C(=O)NC(=O)C2N1Nc1ccccn1 (stereo not given) | 0.259 | 0.572 | -0.705 | 1.17 (inactive) | 0.269 | 0.291 | 0.384 | 0.584 | 0.816 | 1.29 | 0.365 | -0.642 | 0.255 | 0.0646 | -0.161 | -0.0704 | -0.217 | 0.455 | 0.275 | 0.512
COc1cc2c(cc1OC)CN(C(=O)[C@@H]1[C@H]3C(=O)O[C@H](c4ccccc4)[C@H](c4ccccc4)N3[C@H](c3ccc(O)cc3)[C@@]13C(=O)Nc1ccccc13)CC2 | 1.66 | -0.22 | 0.104 | -0.764 (inactive) | 0.397 | 1 | -0.0444 | 0.346 | 0.27 | -0.131 | 1.39 | -1.74 | 0.0147 | 0.457 | 0.603 | -0.154 | -0.167 | -0.321 | 0.688 | 1.74
COC(=O)[C@@]1(Cc2ccccc2)N=C(c2ccc(OCCCO)cc2)O[C@H]1c1ccccc1 | 1.65 | 0.206 | 0.893 | 6.38 (inactive) | 0.0071 | 0.319 | -1.08 | -1.05 | -0.862 | 0.599 | 0.968 | -1.98 | -1.06 | 0.288 | -0.0316 | -0.0647 | 0.261 | 1.14 | 2.32 | 1.93
COC(=O)[C@@]1(Cc2ccc(OC)cc2)[C@H]2c3cc(C(=O)N(C)C)n(C)c3C[C@H]2CN1C(=O)c1ccccc1 | 0.843 | 0.928 | 1.28 | -1.96 (inactive) | 0.924 | 0.789 | 0.534 | 1.33 | -0.105 | 0.511 | 1.45 | -2.62 | -0.239 | 2.01 | 0.749 | 0.0337 | 0.527 | 2.11 | 1.15 | 0.696
COc1ccc(CCNC(=O)[C@@]2(C)c3ccccc3C(=O)N(C(C)C)[C@H]2c2ccc(CO)cc2)cc1 | 0.5 | 0.056 | -0.0776 | -0.36 (inactive) | 0.558 | -0.0218 | 0.41 | 0.335 | 0.503 | 0.918 | 0.0331 | -1.3 | 0.364 | -0.118 | -0.229 | -0.131 | -0.0886 | -0.282 | 0.33 | 0.672
C=C(CCCC)/C(=C/C[C@H](OC(=O)c1ccncc1)c1ccccc1OCCO)c1cnc2ccccc2c1 | 0.869 | -0.037 | -0.286 | -0.292 (inactive) | 1.08 | 0.898 | 0.591 | 1.49 | 0.472 | 1.66 | 1.13 | -2.82 | 0.274 | 0.154 | -0.666 | -0.096 | -0.0977 | -0.0428 | 0.634 | 0.527
C=C(COC)/C(=C/C[C@H](OC(C)=O)c1ccc(CO)o1)c1cc(C(=O)OC)ccc1OC | 1.12 | 0.667 | -0.201 | -0.0994 (inactive) | 0.483 | -0.0434 | -0.173 | -0.0145 | -0.164 | 1.32 | 0.487 | -0.246 | -0.151 | -0.0624 | 0.204 | -0.0107 | -0.105 | -0.0489 | 0.0742 | -0.136
COCCCNC(=O)[C@@H]1c2ccccc2C(=O)N(Cc2ccccc2Cl)[C@H]1c1ccc(CO)cc1 | 0.471 | 0.167 | 0.199 | 0.5 (inactive) | 0.629 | 1.17 | 0.245 | 0.715 | 0.412 | 0.975 | 0.867 | 0.318 | 0.67 | -0.48 | -0.613 | -0.0792 | 0.0684 | -0.382 | 1.51 | -0.195
C=CCNC(=O)[C@H]1[C@@H]2C(=O)O[C@@H](c3ccccc3)[C@@H](c3ccccc3)N2[C@@H](c2ccccc2OCCO)[C@]12C(=O)Nc1ccc(C#CCC(C(=O)OC)C(=O)OC)cc12 | 0.797 | 0.309 | 0.973 | -2.39 (inactive) | 1.26 | 1.33 | 1.15 | 1.37 | 1.23 | 0.568 | 1.46 | -2.33 | 1.07 | 2.02 | 1.24 | 0.0914 | 0.224 | 0.46 | 1.37 | 2.13
[N-]=[N+]=Nc1ccccc1[C@H]1OC(c2ccc(OCCCO)cc2)=N[C@@]1(CCS(=O)(=O)c1ccccc1)C(N)=O | 1.53 | 1.01 | 1.37 | -1.36 (inactive) | 1.12 | 0.915 | -0.541 | -0.0805 | 0.0979 | 1.26 | 0.321 | -0.268 | -0.154 | 1.41 | 0.389 | 0.161 | 0.117 | -0.939 | 1.71 | 1.92
